Pol kappa inh = DNA polymerase kappa (human) inhibition; Potency, µM (highest dose often 107 µM), inactives show at the highest dose activity, negative = inhibition, most hits filed as inhibitors; Q9UBT6; purified Pol kappa, fluorescent DNA synthesis assay, 10 min; 400,000 tested, 0.53% active; note: potency is the fitted concentration of half-maximal effect; % is set by controls: 0 for no effect and ±100 for the full control effect
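Here, compound and 10 nM enzyme are combined for 15 min at room temperature; adding 50 nM substrate (final) starts DNA synthesis, tracked by fluorescence at 0 and 10 min against buffer-only wells.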
POLB inh = DNA polymerase beta (human) inhibition; P06746; Pol beta primer extension/strand displacement, fluorescence kinetic; Potency, µM (series often up to 114 µM), for inactives: top-dose activity change, negative = inhibition, actives largely listed as inhibitors; 340,000 tested, 1.3% active; AID 485314; note: potency is the fitted concentration of half-maximal effect; % is set by controls: 0 for no effect and ±100 for the full control effect
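10 nM enzyme + cpd, 15 min RT; start with substrate 50 nM final; read 0 min and after 10 min RT. Corrected, normalized data; 4-parameter Hill curve fit.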
WRN inhibitor = WRN helicase (human) inhibition; Q14191; WRN helicase unwinding, fluorescent forked duplex, kinetic; Potency, µM (titrated, usually from 114 µM), for inactives: at the top dose activity change, negative = inhibition, most hits filed as inhibitors; 360,000 tested, 0.46% active; AID 651768; note: potency is the fitted concentration of half-maximal effect; % is set by controls: 0 for no effect and ±100 for the full control effect; nearly all actives have a fitted effect of over 55% in size
Target sequence (Q14191 whole entry, looked up): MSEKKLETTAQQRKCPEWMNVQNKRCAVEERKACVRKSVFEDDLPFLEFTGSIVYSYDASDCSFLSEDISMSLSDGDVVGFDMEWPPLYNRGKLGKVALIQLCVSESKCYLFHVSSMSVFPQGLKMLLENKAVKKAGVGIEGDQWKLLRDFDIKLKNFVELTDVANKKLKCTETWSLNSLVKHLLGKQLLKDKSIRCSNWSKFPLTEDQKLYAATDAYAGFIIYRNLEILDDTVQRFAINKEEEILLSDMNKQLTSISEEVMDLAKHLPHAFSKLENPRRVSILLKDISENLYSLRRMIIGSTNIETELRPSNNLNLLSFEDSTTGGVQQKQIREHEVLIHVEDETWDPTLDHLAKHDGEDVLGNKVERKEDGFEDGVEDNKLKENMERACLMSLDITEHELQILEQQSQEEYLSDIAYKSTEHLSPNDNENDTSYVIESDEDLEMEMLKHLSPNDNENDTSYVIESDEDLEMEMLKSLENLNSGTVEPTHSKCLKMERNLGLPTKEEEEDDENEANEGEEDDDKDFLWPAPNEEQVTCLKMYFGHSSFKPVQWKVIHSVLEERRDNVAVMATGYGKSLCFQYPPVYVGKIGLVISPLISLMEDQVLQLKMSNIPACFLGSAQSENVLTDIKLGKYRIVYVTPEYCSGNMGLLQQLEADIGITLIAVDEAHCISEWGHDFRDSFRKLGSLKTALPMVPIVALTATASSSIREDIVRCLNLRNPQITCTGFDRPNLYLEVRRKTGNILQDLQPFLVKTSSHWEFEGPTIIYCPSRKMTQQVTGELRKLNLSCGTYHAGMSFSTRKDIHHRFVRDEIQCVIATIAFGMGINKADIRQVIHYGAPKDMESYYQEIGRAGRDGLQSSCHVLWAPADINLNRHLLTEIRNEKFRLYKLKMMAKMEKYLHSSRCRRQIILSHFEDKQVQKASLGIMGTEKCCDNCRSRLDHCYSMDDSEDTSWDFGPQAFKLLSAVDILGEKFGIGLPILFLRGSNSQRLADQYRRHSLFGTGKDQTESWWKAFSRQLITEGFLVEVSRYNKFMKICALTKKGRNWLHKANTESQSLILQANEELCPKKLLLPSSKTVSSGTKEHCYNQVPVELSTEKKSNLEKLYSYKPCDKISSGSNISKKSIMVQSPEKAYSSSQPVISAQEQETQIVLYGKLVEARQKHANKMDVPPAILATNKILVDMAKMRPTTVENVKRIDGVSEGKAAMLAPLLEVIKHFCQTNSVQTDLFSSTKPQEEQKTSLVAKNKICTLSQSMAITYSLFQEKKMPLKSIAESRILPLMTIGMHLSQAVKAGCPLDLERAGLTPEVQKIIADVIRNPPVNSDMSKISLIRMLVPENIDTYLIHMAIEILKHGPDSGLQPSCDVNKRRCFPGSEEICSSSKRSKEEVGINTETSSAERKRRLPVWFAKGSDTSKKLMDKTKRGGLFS
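Primary qHTS, 1536-well format. 20 nM WRN + compound, 15 min RT; start with 100 nM forked fluorophore/quencher duplex, 2 mM ATP (final); kinetic read ex 525/em 598 nm.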
Pol eta inh = inhibitors of human DNA polymerase eta; Q9Y253; recombinant Pol eta, fluorescent DNA replication assay; Potency, µM (doses to about 114 µM), for inactives: top-dose activity change, negative = inhibition, usual class: inhibitors; 390,000 tested, 1.2% active; AID 588591; note: potency is the fitted concentration of half-maximal effect; % is set by controls: 0 for no effect and ±100 for the full control effect
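Fluorescent replication assay: 50 nM final substrate added after a 15 min room-temperature compound preincubation with 10 nM enzyme. Signal taken at 0 min and again at 10 min.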
POLI inh = blocks human DNA polymerase iota activity | Q9UNA4 | Pol iota fluorescent replication assay, 10 min | Potency, µM (top dose mostly 115 µM), for the others: top-dose activity, negative = inhibition, hits mostly inhibitors | 390,000 tested, 1% active; note: potency is the fitted concentration of half-maximal effect
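Pol iota at 10 nM preincubated 15 min with compounds at room temperature; reaction started with fluorescent substrate, 50 nM final. Fluorescence read kinetically at 0 and 10 min; buffer-only wells as negative control.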
PI5P4Ka inh = PI5P4K alpha (human) kinase inhibition | P48426 | PI5P4Kalpha enzyme, ADP-Glo luminescence, 60 min; stronger effect = lower value | AID 652105 | max response, % | 330,000 tested, 1.2% active; active = max response of -50% or lower; inconclusive = between -30% and -50%; inactive = -30% or higher; note: value at the top dose of about 77 µM; % is set by controls: 0 for no effect and ±100 for the full control effect
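Reactions run in 0.038 M HEPES pH 7.4, 0.28 mM EGTA, 0.1% CHAPS and 5% DMSO, with PI5P4Kalpha, substrate, compound and 5 microM ATP final, one hour at room temperature. Readout is ADP-Glo luminescence.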
* = called active by the depositor; ? = inconclusive; nt = not tested or not shown; [ ] = remark or other dose. An excerpt weighted towards active compounds, which were near 2.8% of everything screened. Unless noted, calls come from the whole dose curve; as a rule, active = well fitted curve in the direction sought with a large enough effect; inconclusive = small, poorly fitted or top-dose-only effect, or another doubt; inactive = no such curve, though single readings can be large; an effect the other way counts as inactive or inconclusive.

SMILES	Pol kappa inh	POLB inh	WRN inhibitor	Pol eta inh	POLI inh	PI5P4Ka inh
C#CCOc1c(Br)cc(/C=C2/C(=O)ON=C2C)cc1OC	-4.3%	-8.0%	-1.6%	-3.1%	53.7%	-16.3
Cc1ccc2[nH]c(-c3ccccc3)cc(=O)c2c1	-0.3%	24.7%	10.2%	-13.0%	18.4%	1.9
CCOc1ccccc1N(CC)C(=O)Cn1ncc2c1-c1ccccc1OC2	-8.2%	-10.4%	nt	-26.9%	28.1%	nt
O=C(O)c1ccc(N2C(=O)/C(=C/C=C/c3ccccc3)SC2=S)cc1	-3.2%[60.1 µM]	?	-7.3%[57.1 µM]	50.1µM*	?	-26.4
CCn1c(=O)cc(OCC(=O)O)c2ccccc21	-11.2%	13.0%	4.0%	-8.6%	10.7%	?
Nn1cnnc1N/N=C\c1ccc(-c2ccccc2[N+](=O)[O-])o1	-8.2%	-19.1%	-18.9%	-6.6%	2.82µM*	-3.4
O=C(NCC1CC1)c1ccc(-c2cn[nH]c2)c2ccoc12	nt	nt	-5.5%	nt	nt	-6.0
O=C1COc2ccc(C(=O)COC(=O)c3ccccn3)cc2N1	-6.6%	nt	-0.3%	-4.4%	48.7%	1.1
COc1ccc(C(c2c(C)n(C)n(-c3ccccc3)c2=O)c2c(C)n(C)n(-c3ccccc3)c2=O)cc1OC	-2.8%	15.2%	0.5%	-3.8%	?	-2.1
COCCCNC(=O)CCCn1c(=O)c2ccccc2n(CC(=O)Nc2c(C)cccc2C)c1=O	0.3%	15.0%	4.7%	-5.5%	17.3%	-6.2
O=c1cc(COc2ncnc3ccccc23)nc2sccn12	-26.3%	?	-10.0%[57.1 µM]	-7.3%	28.2µM*	-25.2
CCN(CC)CCNC(=O)c1cc2c(-c3ccc(Cl)cc3)nn(C)c2s1	-16.6%	15.8µM*	48.4%	9.9%	?	-0.8
CCN(CC)c1ccc(C(=O)O)cc1	-5.9%	-2.7%	-5.0%	-2.9%	-6.1%	6.9
CCOC(=O)C1Nc2ccc(Br)cc2C2C=CCC12 (centres undefined)	?	?	-21.2%	79.4µM*	44.7µM*	?
C=CCOc1c(Br)cc(/C=C2/C(=O)ON=C2C)cc1OC	-2.5%	-0.4%	-15.9%[11.6 µM]	-11.5%	89.1µM*	-5.2
COC(=O)C(C)Oc1ccc2c(c1)O/C(=C\c1ccco1)C2=O (centres undefined)	?	?	-18.4%	44.7µM*	44.7µM*	?
CCC(C)Sc1c(C(C)C)cnc2c1c(=O)n(C)c(=O)n2C (centres undefined)	-2.9%[60.1 µM]	-15.4%	nt	-3.2%	-18.3%	nt
O=C(Nc1nc(-c2ccco2)c(-c2ccco2)s1)C1CCC1	?	?	?	25.1µM*	?	?
CCn1c(=NC(=O)c2ccc(S(=O)(=O)N3CCCCC3)cc2)sc2cccc(OC)c21	-1.9%	-3.2%	nt	-17.7%	5.5%	nt
CC1CCN(C(=O)CSc2nc3ccccc3nc2Cc2ccccc2)CC1	-5.1%[60.1 µM]	-0.2%	nt	-20.5%	2.2%	nt
CN(CC(=O)Nc1ccccc1C(F)(F)F)C(=O)CCc1nc2sc3c(c2c(=O)[nH]1)CCCC3	-8.6%	?	6.7%[11.6 µM]	44.7µM*	?	-22.3
COc1ccc(-c2cc(=O)c3cc(C)ccc3[nH]2)cc1	-11.0%	3.8%	-5.8%	8.9%	79.4µM*	-1.7
O=C(O)c1ccccc1C(=O)c1ccc(-c2ccccc2)cc1	-17.1%[60.1 µM]	-1.0%	4.3%	-1.8%	0.1%	2.5
N#C/C(=C/c1cn[nH]c1-c1cccc(Br)c1)C(=O)O	7.5%	-23.2%	-11.2%	-13.9%	-27.2%	?
Cc1c(C(=O)N(Cc2ccco2)Cc2cccs2)oc2ccccc12	?	nt	-33.0%	?	39.8µM*	?
SMILES	Pol kappa inh	POLB inh	WRN inhibitor	Pol eta inh	POLI inh	PI5P4Ka inh
O=C(N/N=C/c1c[nH]c2ccccc12)c1cc(-c2ccc3ccccc3c2)n[nH]1	-23.1%	-23.6%	?	-15.3%	6.8%	-56.7*
COc1ccc(CCn2c(NN)nc3c2c(=O)[nH]c(=O)n3C)cc1	-18.6%	7.6%	-0.7%	89.1µM*	25.1µM*	?
CCOc1ccccc1NC(=O)CN(C)S(=O)(=O)c1ccc2[nH]c(=O)oc2c1	-3.2%	-1.0%	4.4%	-15.1%	0.7%	0.3
O=C(Cn1ccn(-c2ccc(F)c(F)c2)c(=O)c1=O)Nc1ccccc1F	-12.1%	-21.1%	nt	-8.6%	349.7%	nt
COc1ccc(/C=N/NC(=O)c2ccccc2OC)cc1COc1ccc(C)cc1	-11.1%	10.4%	-26.4%	-8.8%	13.6%	-4.5
O=C(CCn1c(=O)c2ccccc2n(Cc2cccc(F)c2)c1=O)NCc1ccc2c(c1)OCO2	13.5%	-4.3%	nt	-11.7%	21.3%	nt
O=C(C1=C(O)C(=O)N(c2nccs2)C1c1ccccc1)c1cc2ccccc2o1 (centres undefined)	-16.6%	-1.4%	-6.4%	?	3.5%	-51.8*
COc1ccc(CNS(=O)(=O)c2ccc(-c3cc(C(F)(F)F)on3)s2)cc1OC	-6.0%	-7.9%	nt	-17.3%	-25.8%	nt
Cc1cccnc1NC(=O)CNC(=O)c1sc2ccccc2c1Cl	11.6%	nt	7.3%	-15.0%	12.8%	-2.2
Cn1ncc(N=Cc2c(O)ccc3ccccc23)c1C(=O)Nc1cccc(Cl)c1	-10.4%	1.2%	?	50.1µM*	?	1.0
CCOc1ccc2nc(N3C(=O)C(O)=C(C(=O)c4ccco4)C3c3ccco3)sc2c1 (centres undefined)	-37.9%	nt	-4.8%[11.6 µM]	?	?	?
O=c1[nH]c(/C=C\c2ccc(O)c(Cl)c2)nc(O)c1[N+](=O)[O-]	-16.1%	1.7%	-0.6%	-15.1%	?	-96.9*
COc1cc(C(c2sc3nc(C)nn3c2O)N2CCC3(CC2)OCCO3)cc(OC)c1OC (centres undefined)	-0.9%	-2.3%	-9.6%	-4.6%	9.4%	-50.2*
O=C(O)c1ccc(S(=O)(=O)c2ccc3c(c2)C(=O)N(NC(=O)c2ccc(O)cc2)C3=O)cc1	-8.7%	28.2µM*	-2.8%[57.1 µM]	-3.9%	75.1%	5.1
NS(=O)(=O)c1ccc(N=C2C(=O)Nc3ccccc32)cc1	1.4%	20.9%	-6.6%	-7.2%	29.0%	0.3
CN(c1ccccc1)S(=O)(=O)c1ccc2[nH]c(=O)oc2c1	-28.0%	50.1µM*	-35.9%	31.6µM*	11.2µM*	-22.2
COc1cccc(C2CC(=O)Nc3c2ccc(C)c3C)c1OC (centres undefined)	3.9%	-1.8%	nt	-13.9%	24.4%	nt
COC(=O)[C@@]12C[C@@H](CC(=O)N3CCSCC3)C(=O)N(Cc3cccc4ccccc34)C1=CCC(C)(C)C2	nt	nt	-0.8%	nt	nt	-3.6

Source: PubChem (National Center for Advancing Translational Sciences (NCATS))
